In publication PMC11006913 one finds binding signal data, which are given here for five sequences.

Where a chain is given by its changes, count along the chain named.

What all share (experiment): PBM; 200 nM protein, PBS
Settings in all cases: dsDNA, one strand shown

Assay [1] addresses HESX1 (Homo sapiens, UniProt Q9UBX0 95-180, R165K).
Assay [2] concerns the target CRX (Homo sapiens, UniProt O43186 26-111).
Assay [3] addresses HESX1 (Homo sapiens, UniProt Q9UBX0 95-180).
The target of assay [4] is CRX (Homo sapiens, UniProt O43186 26-111, E42D).
Assay [5] deals with HESX1 (Homo sapiens, UniProt Q9UBX0 95-180, R109Q).
Assay [6] deals with HESX1 (Homo sapiens, UniProt Q9UBX0 95-180, P111T).
Assay [7] has as its target HESX1 (Homo sapiens, UniProt Q9UBX0 95-180, F115L).
The target in assay [8] is CRX (Homo sapiens, UniProt O43186 26-111, R41L).
Assay [9] addresses T1, SIX6 (Homo sapiens, UniProt O95475 114-200, L167I).
T1 sequence: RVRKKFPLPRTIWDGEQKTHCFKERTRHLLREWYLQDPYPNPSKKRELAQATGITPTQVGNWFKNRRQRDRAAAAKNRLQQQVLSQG

Assay [10] concerns the target HOXC9 (Homo sapiens, UniProt P31274 178-260, K195R).
The target of assay [11] is T2, SIX6 (Homo sapiens, UniProt O95475 114-200, L143V).
T2 sequence: T1 sequence with L30V, I54L

Assay [12] deals with T3, PAX4 (Homo sapiens, UniProt O43316 9-242, R200K).
T3 sequence: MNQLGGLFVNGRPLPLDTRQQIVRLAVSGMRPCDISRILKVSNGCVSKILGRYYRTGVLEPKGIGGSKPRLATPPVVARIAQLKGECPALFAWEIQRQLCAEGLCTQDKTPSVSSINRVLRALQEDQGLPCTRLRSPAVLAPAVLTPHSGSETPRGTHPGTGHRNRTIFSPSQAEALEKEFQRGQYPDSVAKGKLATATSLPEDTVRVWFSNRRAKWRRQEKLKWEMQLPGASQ

Assay [13] has as its target T4, SIX6 (Homo sapiens, UniProt O95475 114-200, H141N).
T4 sequence: T1 sequence with H28N, I54L

In assay [14] the target is T5, SIX6 (Homo sapiens, UniProt O95475 114-200, T165P).
T5 sequence: T1 sequence with T52P, I54L

The target of assay [15] is T6, PAX4 (Homo sapiens, UniProt O43316 9-242).
T6 sequence: T3 sequence with K192R

For assay [16], the target named is T7, SIX6 (Homo sapiens, UniProt O95475 114-200, L167M).
T7 sequence: T1 sequence with I54M

In assay [17] the target is T8, SIX6 (Homo sapiens, UniProt O95475 114-200, L143M).
T8 sequence: T1 sequence with L30M, I54L

Assay [18] has as its target T9, SIX6 (Homo sapiens, UniProt O95475 114-200, L143I).
T9 sequence: T1 sequence with L30I, I54L

Assay [19] deals with T10, SIX6 (Homo sapiens, UniProt O95475 114-200, T165G).
T10 sequence: T1 sequence with T52G, I54L

Assay [20] deals with HOXA2 (Homo sapiens, UniProt O43364 129-215, R185T).
Assay [21] has as its target T11, SIX6 (Homo sapiens, UniProt O95475 114-200, T139Q).
T11 sequence: T1 sequence with T26Q, I54L

Assay [22] addresses HOXC9 (Homo sapiens, UniProt P31274 178-260).
In assay [23] the target is T12, SIX6 (Homo sapiens, UniProt O95475 114-200, T165A).
T12 sequence: T1 sequence with T52A, I54L

Assay [24] has as its target T13, PAX4 (Homo sapiens, UniProt O43316 9-242, R200Q).
T13 sequence: T3 sequence with K192Q

Assay [25] concerns the target HOXC9 (Homo sapiens, UniProt P31274 178-260, R193K).
Assay [26] has as its target HOXA2 (Homo sapiens, UniProt O43364 129-215, R185K).
Assay [27] has as its target T14, PAX4 (Homo sapiens, UniProt O43316 9-242, F177V).
T14 sequence: T3 sequence with F169V, K192R

Assay [28] has as its target T15, SIX6 (Homo sapiens, UniProt O95475 114-200, L167V).
T15 sequence: T1 sequence with I54V

Assay [29] concerns the target T16, PAX4 (Homo sapiens, UniProt O43316 9-242, F177Y).
T16 sequence: T3 sequence with F169Y, K192R

For assay [30], the target named is T17, SIX6 (Homo sapiens, UniProt O95475 114-200).
T17 sequence: T1 sequence with I54L

Assay [31] addresses T18, SIX6 (Homo sapiens, UniProt O95475 114-200, T165I).
T18 sequence: T1 sequence with T52I, I54L

Assay [32] addresses HOXC9 (Homo sapiens, UniProt P31274 178-260, R222W).
For assay [33], the target named is T19, PAX4 (Homo sapiens, UniProt O43316 9-242, R227W).
T19 sequence: T3 sequence with K192R, R219W

For assay [34], the target named is HOXA2 (Homo sapiens, UniProt O43364 129-215, Y150S).
The target in assay [35] is HOXA2 (Homo sapiens, UniProt O43364 129-215).
The target of assay [36] is HOXA7 (Homo sapiens, UniProt P31268 116-202).
The target in assay [37] is HOXA7 (Homo sapiens, UniProt P31268 116-202, W177C).
Assay [38] concerns the target T20, VENTX (Homo sapiens, UniProt O95231 78-163, R121Q).
T20 sequence: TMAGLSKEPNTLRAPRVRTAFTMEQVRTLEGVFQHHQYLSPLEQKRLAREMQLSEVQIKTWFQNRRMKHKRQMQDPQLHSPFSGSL

Assay [39] deals with T21, VENTX (Homo sapiens, UniProt O95231 78-163, Y115F).
T21 sequence: T20 sequence with Y38F, Q44R

Assay [40] deals with T22, VENTX (Homo sapiens, UniProt O95231 78-163).
T22 sequence: T20 sequence with Q44R

In assay [41] the target is T23, NKX2-6 (Homo sapiens, UniProt A6NCS4 118-204).
T23 sequence: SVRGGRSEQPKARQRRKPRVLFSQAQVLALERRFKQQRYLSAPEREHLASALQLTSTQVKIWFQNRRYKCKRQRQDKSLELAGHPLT

Assay [42] deals with T24, NKX2-6 (Homo sapiens, UniProt A6NCS4 118-204, F151L).
T24 sequence: T23 sequence with F34L

Sequence of HESX1 (Homo sapiens, UniProt Q9UBX0 95-180, P111T) (Q9UBX0 95-180 P111T): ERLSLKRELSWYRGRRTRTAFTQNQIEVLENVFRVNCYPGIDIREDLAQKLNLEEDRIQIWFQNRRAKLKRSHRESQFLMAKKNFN
Sequence of HESX1 (Homo sapiens, UniProt Q9UBX0 95-180) (Q9UBX0 95-180): as the sequence (Q9UBX0 95-180 P111T) above, with T17P counted along it
Sequence of HESX1 (Homo sapiens, UniProt Q9UBX0 95-180, R109Q) (Q9UBX0 95-180 R109Q): as the sequence (Q9UBX0 95-180 P111T) above, with R15Q, T17P counted along it
Sequence of HESX1 (Homo sapiens, UniProt Q9UBX0 95-180, R165K) (Q9UBX0 95-180 R165K): as the sequence (Q9UBX0 95-180 P111T) above, with T17P, R71K counted along it
Sequence of HESX1 (Homo sapiens, UniProt Q9UBX0 95-180, F115L) (Q9UBX0 95-180 F115L): as the sequence (Q9UBX0 95-180 P111T) above, with T17P, F21L counted along it
Sequence of HOXA2 (Homo sapiens, UniProt O43364 129-215, Y150S) (O43364 129-215 Y150S): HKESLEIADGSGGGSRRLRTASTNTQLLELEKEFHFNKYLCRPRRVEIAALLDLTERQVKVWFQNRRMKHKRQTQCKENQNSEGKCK
Sequence of HOXA2 (Homo sapiens, UniProt O43364 129-215, R185T) (O43364 129-215 R185T): as the sequence (O43364 129-215 Y150S) above, with S22Y, R57T counted along it
Sequence of HOXC9 (Homo sapiens, UniProt P31274 178-260, R222W) (P31274 178-260 R222W): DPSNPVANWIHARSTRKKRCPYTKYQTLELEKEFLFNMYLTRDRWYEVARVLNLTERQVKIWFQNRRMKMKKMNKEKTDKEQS
Sequence of HOXC9 (Homo sapiens, UniProt P31274 178-260, K195R) (P31274 178-260 K195R): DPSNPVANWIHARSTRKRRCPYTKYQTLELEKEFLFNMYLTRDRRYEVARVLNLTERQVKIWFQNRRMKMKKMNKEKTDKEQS
Sequence of CRX (Homo sapiens, UniProt O43186 26-111) (O43186 26-111): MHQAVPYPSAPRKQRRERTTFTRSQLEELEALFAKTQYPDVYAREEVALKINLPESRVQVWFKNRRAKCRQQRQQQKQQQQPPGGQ
Sequence of HOXA7 (Homo sapiens, UniProt P31268 116-202, W177C) (P31268 116-202 W177C): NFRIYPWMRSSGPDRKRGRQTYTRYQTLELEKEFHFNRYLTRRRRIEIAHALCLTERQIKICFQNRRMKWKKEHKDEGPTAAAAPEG
Sequence of HOXA2 (Homo sapiens, UniProt O43364 129-215) (O43364 129-215): as the sequence (O43364 129-215 Y150S) above, with S22Y counted along it
Sequence of CRX (Homo sapiens, UniProt O43186 26-111, E42D) (O43186 26-111 E42D): as the sequence (O43186 26-111) above, with E17D counted along it
Sequence of CRX (Homo sapiens, UniProt O43186 26-111, R41L) (O43186 26-111 R41L): as the sequence (O43186 26-111) above, with R16L counted along it
Sequence of HOXC9 (Homo sapiens, UniProt P31274 178-260) (P31274 178-260): as the sequence (P31274 178-260 R222W) above, with W45R counted along it
Sequence of HOXA2 (Homo sapiens, UniProt O43364 129-215, R185K) (O43364 129-215 R185K): as the sequence (O43364 129-215 Y150S) above, with S22Y, R57K counted along it
Sequence of HOXC9 (Homo sapiens, UniProt P31274 178-260, R193K) (P31274 178-260 R193K): as the sequence (P31274 178-260 R222W) above, with R16K, W45R counted along it
Sequence of HOXA7 (Homo sapiens, UniProt P31268 116-202) (P31268 116-202): as the sequence (P31268 116-202 W177C) above, with C62W counted along it

With ACCGTCCG, the binding signal with HESX1 [1] was 6.56 upbm affinity estimate (log intensity, higher = more binding, comparable within an allelic series); with CRX [2] it was 8.31 upbm affinity estimate (log intensity, higher = more binding, comparable within an allelic series); with HESX1 [3], 6.57 upbm affinity estimate (log intensity, higher = more binding, comparable within an allelic series); in the assay with CRX [4], 8.44 upbm affinity estimate (log intensity, higher = more binding, comparable within an allelic series); with HESX1 [5], 6.49 upbm affinity estimate (log intensity, higher = more binding, comparable within an allelic series); with HESX1 [6], 6.5 upbm affinity estimate (log intensity, higher = more binding, comparable within an allelic series). Also, the binding signal with HESX1 [7] was 6.47 upbm affinity estimate (log intensity, higher = more binding, comparable within an allelic series); with CRX [8], 8.35 upbm affinity estimate (log intensity, higher = more binding, comparable within an allelic series).
As to GCCAGACC, the binding signal in the assay with HESX1 [1] is 6.33 upbm affinity estimate (log intensity, higher = more binding, comparable within an allelic series); with SIX6 [9], 9.01 upbm affinity estimate (log intensity, higher = more binding, comparable within an allelic series); in the assay with HOXC9 [10], 9.5 upbm affinity estimate (log intensity, higher = more binding, comparable within an allelic series); with SIX6 [11], 8.79 upbm affinity estimate (log intensity, higher = more binding, comparable within an allelic series); in the assay with PAX4 [12], 9.2 upbm affinity estimate (log intensity, higher = more binding, comparable within an allelic series); with SIX6 [13], 9.01 upbm affinity estimate (log intensity, higher = more binding, comparable within an allelic series). Further, the binding signal with SIX6 [14] was 8.91 upbm affinity estimate (log intensity, higher = more binding, comparable within an allelic series); with PAX4 [15] it was 9.05 upbm affinity estimate (log intensity, higher = more binding, comparable within an allelic series); with SIX6 [16] it was 9.01 upbm affinity estimate (log intensity, higher = more binding, comparable within an allelic series); in the assay with SIX6 [17], 8.95 upbm affinity estimate (log intensity, higher = more binding, comparable within an allelic series); with SIX6 [18], 8.96 upbm affinity estimate (log intensity, higher = more binding, comparable within an allelic series); with SIX6 [19], 9.08 upbm affinity estimate (log intensity, higher = more binding, comparable within an allelic series). For the same sequence, the binding signal with HESX1 [3] is 6.38 upbm affinity estimate (log intensity, higher = more binding, comparable within an allelic series); in the assay with HOXA2 [20], 7.3 upbm affinity estimate (log intensity, higher = more binding, comparable within an allelic series); in the assay with SIX6 [21], 9.06 upbm affinity estimate (log intensity, higher = more binding, comparable within an allelic series); in the assay with HOXC9 [22] it was 9.48 upbm affinity estimate (log intensity, higher = more binding, comparable within an allelic series); with SIX6 [23], 9.03 upbm affinity estimate (log intensity, higher = more binding, comparable within an allelic series); with PAX4 [24], 9.35 upbm affinity estimate (log intensity, higher = more binding, comparable within an allelic series). Besides, the binding signal with HOXC9 [25] is 9.46 upbm affinity estimate (log intensity, higher = more binding, comparable within an allelic series); in the assay with HOXA2 [26], 10.5 upbm affinity estimate (log intensity, higher = more binding, comparable within an allelic series); in the assay with PAX4 [27] it was 9.2 upbm affinity estimate (log intensity, higher = more binding, comparable within an allelic series); with SIX6 [28], 8.94 upbm affinity estimate (log intensity, higher = more binding, comparable within an allelic series); with PAX4 [29] it was 9.19 upbm affinity estimate (log intensity, higher = more binding, comparable within an allelic series); with HESX1 [5], 6.33 upbm affinity estimate (log intensity, higher = more binding, comparable within an allelic series). The binding signal with SIX6 [30] was 9.02 upbm affinity estimate (log intensity, higher = more binding, comparable within an allelic series); with SIX6 [31], 8.93 upbm affinity estimate (log intensity, higher = more binding, comparable within an allelic series); with HESX1 [6], 6.36 upbm affinity estimate (log intensity, higher = more binding, comparable within an allelic series); with HOXC9 [32] it was 9.66 upbm affinity estimate (log intensity, higher = more binding, comparable within an allelic series); with HESX1 [7] it was 6.43 upbm affinity estimate (log intensity, higher = more binding, comparable within an allelic series); in the assay with PAX4 [33], 9.26 upbm affinity estimate (log intensity, higher = more binding, comparable within an allelic series). Also, the binding signal in the assay with HOXA2 [34] is 10.4 upbm affinity estimate (log intensity, higher = more binding, comparable within an allelic series); in the assay with HOXA2 [35], 7.38 upbm affinity estimate (log intensity, higher = more binding, comparable within an allelic series).
As to CGGGCCCG, the binding signal is 6.56 upbm affinity estimate (log intensity, higher = more binding, comparable within an allelic series) with HESX1 [1]; 8.8 upbm affinity estimate (log intensity, higher = more binding, comparable within an allelic series) with HOXA7 [36]; 9.58 upbm affinity estimate (log intensity, higher = more binding, comparable within an allelic series) with PAX4 [12]; 9.62 upbm affinity estimate (log intensity, higher = more binding, comparable within an allelic series) with PAX4 [15]; 6.74 upbm affinity estimate (log intensity, higher = more binding, comparable within an allelic series) with HESX1 [3]; 9.41 upbm affinity estimate (log intensity, higher = more binding, comparable within an allelic series) with PAX4 [24]. The binding signal is 9.21 upbm affinity estimate (log intensity, higher = more binding, comparable within an allelic series) with PAX4 [27]; 9.11 upbm affinity estimate (log intensity, higher = more binding, comparable within an allelic series) with PAX4 [29]; 6.76 upbm affinity estimate (log intensity, higher = more binding, comparable within an allelic series) with HESX1 [5]; 6.72 upbm affinity estimate (log intensity, higher = more binding, comparable within an allelic series) with HESX1 [6]; 6.55 upbm affinity estimate (log intensity, higher = more binding, comparable within an allelic series) with HESX1 [7]; 9.33 upbm affinity estimate (log intensity, higher = more binding, comparable within an allelic series) with PAX4 [33]. Moreover, in the assay with HOXA7 [37], the binding signal was 8.26 upbm affinity estimate (log intensity, higher = more binding, comparable within an allelic series).
Regarding CGATTATC, the binding signal with HESX1 [1] is 8.23 upbm affinity estimate (log intensity, higher = more binding, comparable within an allelic series); with VENTX [38], 10.6 upbm affinity estimate (log intensity, higher = more binding, comparable within an allelic series); in the assay with VENTX [39] it was 10.6 upbm affinity estimate (log intensity, higher = more binding, comparable within an allelic series); in the assay with HESX1 [3], 8.64 upbm affinity estimate (log intensity, higher = more binding, comparable within an allelic series); in the assay with HESX1 [7] it was 6.88 upbm affinity estimate (log intensity, higher = more binding, comparable within an allelic series).
In the case of GTCCTGCA, the binding signal in the assay with HESX1 [1] was 6.29 upbm affinity estimate (log intensity, higher = more binding, comparable within an allelic series); with VENTX [38], 8.28 upbm affinity estimate (log intensity, higher = more binding, comparable within an allelic series); in the assay with VENTX [40], 8.28 upbm affinity estimate (log intensity, higher = more binding, comparable within an allelic series); in the assay with VENTX [39], 8.13 upbm affinity estimate (log intensity, higher = more binding, comparable within an allelic series); with HESX1 [3], 6.29 upbm affinity estimate (log intensity, higher = more binding, comparable within an allelic series); in the assay with NKX2-6 [41] it was 9.59 upbm affinity estimate (log intensity, higher = more binding, comparable within an allelic series). Also, the binding signal in the assay with HESX1 [5] is 6.46 upbm affinity estimate (log intensity, higher = more binding, comparable within an allelic series); with HESX1 [6] it was 6.46 upbm affinity estimate (log intensity, higher = more binding, comparable within an allelic series); with NKX2-6 [42], 9.4 upbm affinity estimate (log intensity, higher = more binding, comparable within an allelic series); with HESX1 [7], 6.53 upbm affinity estimate (log intensity, higher = more binding, comparable within an allelic series).
